Experimental findings from the supplement of paper PMC7156485 are described below.

± gives the standard deviation of the averaged measurements.

What all share (details): concentration: 10 µM; 24 h
Experiment [1] concerns HCC1569. Put plainly: cell number relative to DMSO (% of DMSO); higher = more cells (less growth inhibition / toxicity). The gist of the method: (§1)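 Treatment: HCC1569 and TDF cells, 800 per well in 384-well plates with RPMI and 10% FBS, were given compounds at 10 µM for 24 h at 37 °C, in triplicate. Readout: after 3.7% formaldehyde fixation, cells were stained with a rabbit anti-H1.0 antibody, an AlexaFluor 647 secondary and DAPI. Reported values are H1.0 nuclear intensity or cell number as percent of the plate control, taken as the median of replicates, with positional smoothing for HCC1569.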

The subject of experiment [2] is TDF. The description is as above. The gist of the method: as §1
In experiment [3] the test system is TDF. Nature of the experiment: H1.0 immunofluorescence intensity relative to DMSO (% of DMSO); higher = stronger H1.0 induction, active = 120 or more. The essentials:
as §1

Experiment [4] concerns HCC1569. Put plainly: H1.0 immunofluorescence intensity relative to DMSO (% of DMSO); higher = stronger H1.0 induction, active = 140 or more. The gist of the method: as §1
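Wherever H1.0 immunofluorescence intensity relative to DMSO is given: TDF is a line of transformed human dermal fibroblasts of mesenchymal origin.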
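Wherever cell number relative to DMSO is given: TDF denotes transformed human dermal fibroblasts of mesenchymal origin.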

For `CCC=CCC=CCC=CCC=CCC=CCC=CCCC(=O)OC(COCCCCCCCCCCCCCCCC)COP(=O)([O-])OCC[N+](C)(C)C` (centres undefined), the values for the cell number in the experiment on HCC1569 [1] and in the experiment on TDF [2] were 105 and 100, respectively. For the same compound, the H1.0 immunofluorescence intensity in the experiment with TDF [3] is 95.7 (inactive); in the experiment with HCC1569 [4], 101 (inactive).
For `O=C1Cc2c([nH]c3ccc([N+](=O)[O-])cc23)-c2ccccc2N1` [Alsterpaullone], in that order: 82.4 ± 33, 72.6 ± 41, 92.9 (inactive) and 99.1 (inactive).
For `NC(=O)c1ccc(-c2nc(-c3ccc4c(c3)OCCO4)c(-c3ccccn3)[nH]2)cc1`, in that order: 97.4, 108, 94.2 (inactive) and 122 (inactive).
For `C=CC(C)(O)CCC1C(C)(O)CCC2C(C)(C)CCCC21C` (centres undefined) [Sclareol], in that order: 105, 90.1, 105 (inactive) and 94.7 (inactive).
Consider `CC1(C)CC=C(c2ccccc2)c2cc(/C=C/c3ccc(C(=O)O)cc3)ccc21`, for which the cell number in the experiment on HCC1569 [1] was found to be 99.1; with TDF [2], 91.6. Besides, the figures for the H1.0 immunofluorescence intensity in the experiment with TDF [3] and with HCC1569 [4] were 101 (inactive) and 111 (inactive), respectively.
The corresponding values for `CCCCCCCCC=CCCCCCCCCC(=O)O` [10(Z)-Nonadecenoic acid] are 102, 94.1, 95.6 (inactive) and 106 (inactive).
For `COCCc1ccc(OCC(O)CNC(C)C)cc1.COCCc1ccc(OCC(O)CNC(C)C)cc1.O=C(O)C(O)C(O)C(=O)O` (racemic), in that order: 99.5, 106, 95.6 (inactive) and 108 (inactive).
For `CC(C)NCC(O)COc1cccc2ccccc12` (stereo not drawn) [Propranolol S(-)], in that order: 102, 104, 102 (inactive) and 101 (inactive).
Take `N[C@@H](COP(=O)(O)O)C(=O)O` [O-Phospho-L-serine]: the cell number with HCC1569 [1] was 99.1; in the experiment with TDF [2], 101. The H1.0 immunofluorescence intensity in the experiment with TDF [3] was 94.9 (inactive); with HCC1569 [4], 96.7 (inactive).
On to `COc1ccc(C=CC(=O)Nc2ccccc2C(=O)O)cc1OC` [Tranilast], for which the cell number in the experiment with HCC1569 [1] stood at 99.2 ± 2.1; with TDF [2] it was 103 ± 4.7. Moreover, the figures for the H1.0 immunofluorescence intensity with TDF [3] and in the experiment with HCC1569 [4] were 92.9 (inactive) and 102 (inactive), respectively.
The corresponding values for `Cl.NC(N)=NC(=O)Cc1c(Cl)cccc1Cl` [Guanfacine.HCl] are 101, 82.4, 102 (inactive) and 107 (inactive).
Regarding `NS(=O)(=O)c1cc(C2(O)NC(=O)c3ccccc32)ccc1Cl` (centres undefined), the cell number worked out at 101 in the experiment with HCC1569 [1] and 98.1 in the experiment with TDF [2]. The figures for the H1.0 immunofluorescence intensity in the experiment on TDF [3] and in the experiment on HCC1569 [4] were 96.1 (inactive) and 104 (inactive), respectively.
For `CC(C=CC1=C(C)CCCC1(C)C)=CC=CC(C)=CC(=O)Nc1ccc(O)cc1` [Fenretinide], in that order: 51.1, 106, 97.8 (inactive) and 181 (active).
For `CC=CC(=O)N(CC)c1ccccc1C` [Crotamiton], the cell number in the experiment with HCC1569 [1] is 103; with TDF [2], 98.5. Further, the results for the H1.0 immunofluorescence intensity in the experiment with TDF [3] and in the experiment with HCC1569 [4] were 101 (inactive) and 104 (inactive), respectively.
For the compound `CN1CCN(CCCN2c3ccccc3Sc3ccc(C(F)(F)F)cc32)CC1.Cl.Cl` [Trifluoperazine.2HCl], the cell number in the experiment on HCC1569 [1] was determined as 94.5; in the experiment with TDF [2], 108. The H1.0 immunofluorescence intensity was 97 (inactive) in the experiment with TDF [3] and 122 (inactive) in the experiment on HCC1569 [4].
The corresponding values for `CCCCCCCCCCCC=CCC=CCCCC(=O)O` [Eicosa-5,8-dienoic acid (20:2 n-12)] are 101, 99.6, 96.8 (inactive) and 105 (inactive).
Consider `CCN(CC)Cc1ccc(C(=O)N(CCc2ccccc2OC)[C@@H]2CCNC2)cc1.Cl.Cl`, for which the figures for the cell number in the experiment with HCC1569 [1] and in the experiment on TDF [2] were 98.5 and 95.9, respectively. Also, the H1.0 immunofluorescence intensity in the experiment with TDF [3] is 100 (inactive); in the experiment on HCC1569 [4], 115 (inactive).
For the compound `O=c1c(O)c(-c2ccccc2)oc2cc(O)cc(O)c12` [Galangine], the cell number stood at 98.1 with HCC1569 [1] and 91.3 in the experiment on TDF [2]. Besides, the results for the H1.0 immunofluorescence intensity in the experiment with TDF [3] and in the experiment on HCC1569 [4] were 101 (inactive) and 100 (inactive), respectively.
The corresponding values for `COC1=CC(C)C2CC3OC(=O)CC4C(C)=C(OC)C(=O)C(C2(C)C1=O)C34C` (centres undefined) [Quassin] are 101, 89.6, 96.8 (inactive) and 94.8 (inactive).
On to `NCCS(=O)(=O)O` [Taurine], for which the cell number with HCC1569 [1] was 98.1; in the experiment on TDF [2] it was 112. The results for the H1.0 immunofluorescence intensity in the experiment with TDF [3] and in the experiment with HCC1569 [4] were 96.4 (inactive) and 98.7 (inactive), respectively.
Regarding `Nc1nc(N)nc(-c2cc(Cl)ccc2Cl)n1` [Irsogladine], the cell number in the experiment with HCC1569 [1] and in the experiment with TDF [2] was 105 each time. Besides, the H1.0 immunofluorescence intensity with TDF [3] is 94.5 (inactive); with HCC1569 [4], 107 (inactive).
